Test results published in PubChem BioAssay AID1159580 (chemical genetic matrix, 2015).
“And” between values parts separate entries of the source, which are not always exact repeats. Identical values can stand only once. Among all 5,500 compounds or so, about 2,000 (36%) were called active. Not shown: some 18% with an inconclusive outcome. Cut-off read from the data, not from the text of the source: active = normalized growth mostly below about 0.91 (no sharp cut-off); inconclusive = no clear call, values can overlap the other calls; inactive = mostly above about 0.92. Some of the results follow.

Test: chemical genetic growth profiling, strain panel (AID 1159580);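 note: tested at 20 µM; growth read once vehicle control cultures reached saturation at 30 °C; 1 = growth at the plate median or of vehicle wells; lower values mean less growth of the strain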
Details: S. cerevisiae deletion strains, growth OD

Measured: normalized growth

C#C[C@]1(O)CCC2C3CCC4=CC(=O)CC[C@@H]4C3CC[C@@]21CC (some centres undefined)
inactive: locus YAL021C, strain ccr4, stronger effect = lower value 0.986 | locus YAL026C, strain drs2, stronger effect = lower value 0.972 | locus YAL030W, strain snc1, stronger effect = lower value 1 | locus YBL061C, strain skt5, stronger effect = lower value 0.987 | locus YBR009C, strain hhf1, stronger effect = lower value 0.985 | locus YBR021W, strain FUR4, stronger effect = lower value 1 | locus YBR023C, strain chs3, stronger effect = lower value 0.983 | locus YBR171W, strain sec66, stronger effect = lower value 0.992 | locus YBR229C, strain ROT2, stronger effect = lower value 0.984 | locus YBR231C, strain swc5, stronger effect = lower value 1.01 | locus YBR279W, strain paf1, stronger effect = lower value 0.998 | locus YCL011C, strain gbp2, stronger effect = lower value 1 | locus YCL016C, strain dcc1, stronger effect = lower value 0.988 | locus YCL029C, strain bik1, stronger effect = lower value 0.981 | locus YCL061C, strain MRC1, stronger effect = lower value 0.991 | locus YCL069W, strain vba3, stronger effect = lower value 0.995 | locus YCR088W, strain abp1, stronger effect = lower value 0.999 | locus YDL005C, strain med2, stronger effect = lower value 0.987 | locus YDL035C, strain GPR1, stronger effect = lower value 0.979 | locus YDL040C, strain nat1, stronger effect = lower value 0.99 | locus YDL074C, strain BRE1, stronger effect = lower value 1.04 | locus YDL101C, strain DUN1, stronger effect = lower value 0.987 | locus YDL134C, strain PPH21, stronger effect = lower value 0.974 | locus YDL185W, strain tfp1, stronger effect = lower value 0.982 | locus YDL192W, strain arf1, stronger effect = lower value 0.986 | locus YDR001C, strain nth1, stronger effect = lower value 1 | locus YDR069C, strain doa4, stronger effect = lower value 0.979 | locus YDR101C, strain arx1, stronger effect = lower value 0.988 | locus YDR150W, strain NUM1, stronger effect = lower value 1.01 | locus YDR159W, strain sac3, stronger effect = lower value 0.978 | locus YDR162C, strain NBP2, stronger effect = lower value 0.997 | locus YDR195W, strain ref2 1.05 | locus YDR297W, strain sur2, stronger effect = lower value 0.993 | locus YDR318W, strain mcm21, stronger effect = lower value 0.976 | locus YDR334W, strain swr1, stronger effect = lower value 1.01 | locus YDR335W, strain msn5, stronger effect = lower value 1 | locus YDR388W, stronger effect = lower value 0.992 | locus YDR392W, strain spt3, stronger effect = lower value 0.828 | locus YDR502C, strain sam2, stronger effect = lower value 0.984 | locus YEL003W, strain gim4, stronger effect = lower value 0.967 | locus YEL037C, strain rad23, stronger effect = lower value 0.983 | locus YEL061C, strain CIN8 (second series), stronger effect = lower value 1 | locus YEL061C, strain CIN8, stronger effect = lower value 1.01 | locus YER015W, strain faa2, stronger effect = lower value 1.01 | locus YER016W, strain bim1, stronger effect = lower value 0.993 | locus YER110C, stronger effect = lower value 0.999 | locus YER111C, strain swi4, stronger effect = lower value 0.997 | locus YER155C, strain BEM2 (second series), stronger effect = lower value 0.997 | locus YER155C, strain BEM2, stronger effect = lower value 0.99 | locus YER167W, strain BCK2, stronger effect = lower value 0.991 | locus YFR010W, strain ubp6, stronger effect = lower value 0.991 | locus YGL078C, strain dbp3, stronger effect = lower value 0.989 | locus YGL086W, strain mad1, stronger effect = lower value 1 | locus YGL167C, strain pmr1, stronger effect = lower value 0.995 | locus YGL173C, strain kem1, stronger effect = lower value 0.979 | locus YGL227W, strain vid30, stronger effect = lower value 1.01 | locus YGL240W, strain doc1, stronger effect = lower value 0.991 | locus YGL248W, strain PDE1, stronger effect = lower value 0.993 | locus YGL253W, strain hxk2, stronger effect = lower value 0.995 | locus YGR135W, strain pre9, stronger effect = lower value 0.975 | locus YGR229C, strain SMI1, stronger effect = lower value 1.01 | locus YGR252W, strain gcn5, stronger effect = lower value 1.06 | locus YHR013C, strain ard1, stronger effect = lower value 1.01 | locus YHR027C, strain rpn1, stronger effect = lower value 1.01 | locus YHR030C, strain SLT2, stronger effect = lower value 0.995 and 0.955 | locus YHR079C, strain IRE1 (second series), stronger effect = lower value 0.979 | locus YHR079C, strain IRE1, stronger effect = lower value 0.955 | locus YHR094C, strain hxt1, stronger effect = lower value 1 | locus YHR129C, strain ARP1, stronger effect = lower value 0.996 | locus YHR142W, strain chs7, stronger effect = lower value 0.997 | locus YHR200W, strain rpn10, stronger effect = lower value 0.984 | locus YIL066C, strain RNR3, stronger effect = lower value 0.995 | locus YIL073C, strain SPO22, stronger effect = lower value 0.944 | locus YIL125W, strain kgd1, stronger effect = lower value 0.998 | locus YIR030C, strain dcg1, stronger effect = lower value 0.982 | locus YJL092W, strain hpr5, stronger effect = lower value 0.998 | locus YJL095W, strain BCK1 (second series), stronger effect = lower value 1.01 | locus YJL095W, strain BCK1, stronger effect = lower value 0.988 and 0.951 | locus YJL115W, strain asf1, stronger effect = lower value 1 | locus YJL129C, strain trk1, stronger effect = lower value 0.986 | locus YJL134W, strain LCB3, stronger effect = lower value 0.995 | locus YJL154C, strain vps35, stronger effect = lower value 0.993 | locus YJL164C, strain tpk1, stronger effect = lower value 0.988 | locus YJL166W, strain qcr8, stronger effect = lower value 0.991 | locus YJL168C, strain set2, stronger effect = lower value 0.99 | locus YJL187C, strain SWE1 (second series), stronger effect = lower value 0.988 | locus YJL187C, strain SWE1, stronger effect = lower value 0.997 | locus YJR043C, strain POL32, stronger effect = lower value 1.01
active: locus YDR137W, strain rgp1, stronger effect = lower value 0.82
